Results reported in ChEMBL document CHEMBL1961873, “Compounds: GSK PKIS; Assays: Nanosyn kinase panel” (2012).

Columns and labels:
[1] = target: T1, 3-phosphoinositide-dependent protein kinase 1 (Homo sapiens) (UniProt O15530); conditions: at 0.1 µM;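 further: values are mean inhibition of PDK1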
T1 sequence (whole entry): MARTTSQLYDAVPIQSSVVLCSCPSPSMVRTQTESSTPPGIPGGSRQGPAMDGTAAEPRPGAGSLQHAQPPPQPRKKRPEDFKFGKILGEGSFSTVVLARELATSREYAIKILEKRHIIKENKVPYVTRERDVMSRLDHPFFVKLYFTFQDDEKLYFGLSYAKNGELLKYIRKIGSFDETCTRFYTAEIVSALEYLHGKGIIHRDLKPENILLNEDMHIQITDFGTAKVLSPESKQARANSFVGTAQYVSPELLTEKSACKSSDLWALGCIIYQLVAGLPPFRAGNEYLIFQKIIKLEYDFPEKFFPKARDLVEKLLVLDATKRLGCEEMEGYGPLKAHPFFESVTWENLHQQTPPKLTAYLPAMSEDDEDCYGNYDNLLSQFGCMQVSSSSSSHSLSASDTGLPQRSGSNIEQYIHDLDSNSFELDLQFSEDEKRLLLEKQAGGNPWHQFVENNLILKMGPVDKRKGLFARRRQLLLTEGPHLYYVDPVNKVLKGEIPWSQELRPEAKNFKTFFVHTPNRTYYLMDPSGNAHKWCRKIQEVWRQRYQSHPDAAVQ

[2] = target: cAMP-dependent protein kinase catalytic subunit alpha (Homo sapiens) (UniProt P17612); conditions: at 0.1 µM
[3] = target: cAMP-dependent protein kinase catalytic subunit alpha (Homo sapiens) (UniProt P17612); conditions: at 1 µM
[4] = target: Protein kinase C alpha type (Homo sapiens) (UniProt P17252); conditions: at 0.1 µM
[5] = target: Protein kinase C alpha type (Homo sapiens) (UniProt P17252); conditions: at 1 µM
[6] = target: Protein kinase C beta type (Homo sapiens) (UniProt P05771); conditions: at 0.1 µM
Protein kinase C beta type (Homo sapiens), sequence (P05771 2-671 limits assumed): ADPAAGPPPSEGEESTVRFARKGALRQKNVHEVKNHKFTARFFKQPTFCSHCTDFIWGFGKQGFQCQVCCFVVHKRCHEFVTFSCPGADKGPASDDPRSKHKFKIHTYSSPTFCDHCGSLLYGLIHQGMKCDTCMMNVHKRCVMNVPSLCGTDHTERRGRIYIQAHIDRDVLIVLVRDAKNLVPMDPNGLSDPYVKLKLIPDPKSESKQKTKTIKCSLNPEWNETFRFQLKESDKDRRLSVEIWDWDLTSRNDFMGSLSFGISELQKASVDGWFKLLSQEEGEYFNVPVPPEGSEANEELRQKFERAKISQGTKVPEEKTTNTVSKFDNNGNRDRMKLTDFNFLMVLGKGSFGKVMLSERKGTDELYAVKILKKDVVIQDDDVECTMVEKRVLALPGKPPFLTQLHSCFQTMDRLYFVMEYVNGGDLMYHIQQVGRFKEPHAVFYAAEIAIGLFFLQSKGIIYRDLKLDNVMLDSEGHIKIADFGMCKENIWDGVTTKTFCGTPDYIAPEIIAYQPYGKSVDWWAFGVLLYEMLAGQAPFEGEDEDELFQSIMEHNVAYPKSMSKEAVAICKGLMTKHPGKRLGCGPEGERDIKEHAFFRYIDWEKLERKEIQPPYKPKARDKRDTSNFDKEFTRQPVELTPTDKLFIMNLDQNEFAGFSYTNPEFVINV

[7] = target: Protein kinase C beta type (Homo sapiens) (UniProt P05771); conditions: at 1 µM
[8] = target: Protein kinase C eta type (Homo sapiens) (UniProt P24723); conditions: at 0.1 µM
Protein kinase C eta type (Homo sapiens), sequence (P24723 whole entry): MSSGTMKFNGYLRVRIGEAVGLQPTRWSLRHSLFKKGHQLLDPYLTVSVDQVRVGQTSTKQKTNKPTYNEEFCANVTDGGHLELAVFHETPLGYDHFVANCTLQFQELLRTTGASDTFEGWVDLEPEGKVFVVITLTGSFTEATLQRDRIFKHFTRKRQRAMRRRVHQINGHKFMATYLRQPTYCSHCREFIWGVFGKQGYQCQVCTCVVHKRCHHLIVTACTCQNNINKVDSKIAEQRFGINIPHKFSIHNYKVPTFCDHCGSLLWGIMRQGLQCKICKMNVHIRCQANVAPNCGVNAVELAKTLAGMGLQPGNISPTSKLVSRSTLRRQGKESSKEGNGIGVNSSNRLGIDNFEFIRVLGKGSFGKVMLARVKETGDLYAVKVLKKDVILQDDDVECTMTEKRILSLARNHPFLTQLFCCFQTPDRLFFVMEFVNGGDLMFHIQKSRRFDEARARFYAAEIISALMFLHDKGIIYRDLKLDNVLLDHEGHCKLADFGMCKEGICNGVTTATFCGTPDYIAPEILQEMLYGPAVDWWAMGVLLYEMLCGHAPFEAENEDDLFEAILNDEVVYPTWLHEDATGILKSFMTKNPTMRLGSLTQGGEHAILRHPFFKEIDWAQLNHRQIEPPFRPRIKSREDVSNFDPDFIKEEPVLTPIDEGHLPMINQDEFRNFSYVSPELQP

[9] = target: Protein kinase C eta type (Homo sapiens) (UniProt P24723); conditions: at 1 µM
[10] = target: Protein kinase C gamma type (Homo sapiens) (UniProt P05129); conditions: at 0.1 µM
[11] = target: Protein kinase C gamma type (Homo sapiens) (UniProt P05129); conditions: at 1 µM
[12] = target: T2, Protein kinase C iota type (Homo sapiens) (UniProt P41743); conditions: at 0.1 µM
T2 sequence (whole entry): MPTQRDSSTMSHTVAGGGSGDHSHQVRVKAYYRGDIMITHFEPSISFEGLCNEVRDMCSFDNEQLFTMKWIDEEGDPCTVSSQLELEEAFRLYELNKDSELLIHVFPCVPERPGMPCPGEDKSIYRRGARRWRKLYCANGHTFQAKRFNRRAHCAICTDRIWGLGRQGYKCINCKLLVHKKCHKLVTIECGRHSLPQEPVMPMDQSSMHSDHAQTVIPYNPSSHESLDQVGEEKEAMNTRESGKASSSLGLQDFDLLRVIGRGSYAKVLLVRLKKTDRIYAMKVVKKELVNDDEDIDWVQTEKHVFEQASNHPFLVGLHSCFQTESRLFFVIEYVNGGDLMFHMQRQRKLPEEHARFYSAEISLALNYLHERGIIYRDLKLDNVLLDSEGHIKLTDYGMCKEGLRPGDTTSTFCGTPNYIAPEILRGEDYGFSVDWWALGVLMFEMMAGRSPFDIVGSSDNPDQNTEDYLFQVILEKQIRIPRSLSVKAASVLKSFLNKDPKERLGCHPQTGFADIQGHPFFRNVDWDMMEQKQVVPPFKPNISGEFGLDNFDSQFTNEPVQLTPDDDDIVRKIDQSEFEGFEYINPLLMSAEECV

[13] = target: T2, Protein kinase C iota type (Homo sapiens); conditions: at 1 µM
[14] = target: Protein kinase C theta type (Homo sapiens) (UniProt Q04759); conditions: at 0.1 µM
Protein kinase C theta type (Homo sapiens), sequence (Q04759 whole entry, looked up): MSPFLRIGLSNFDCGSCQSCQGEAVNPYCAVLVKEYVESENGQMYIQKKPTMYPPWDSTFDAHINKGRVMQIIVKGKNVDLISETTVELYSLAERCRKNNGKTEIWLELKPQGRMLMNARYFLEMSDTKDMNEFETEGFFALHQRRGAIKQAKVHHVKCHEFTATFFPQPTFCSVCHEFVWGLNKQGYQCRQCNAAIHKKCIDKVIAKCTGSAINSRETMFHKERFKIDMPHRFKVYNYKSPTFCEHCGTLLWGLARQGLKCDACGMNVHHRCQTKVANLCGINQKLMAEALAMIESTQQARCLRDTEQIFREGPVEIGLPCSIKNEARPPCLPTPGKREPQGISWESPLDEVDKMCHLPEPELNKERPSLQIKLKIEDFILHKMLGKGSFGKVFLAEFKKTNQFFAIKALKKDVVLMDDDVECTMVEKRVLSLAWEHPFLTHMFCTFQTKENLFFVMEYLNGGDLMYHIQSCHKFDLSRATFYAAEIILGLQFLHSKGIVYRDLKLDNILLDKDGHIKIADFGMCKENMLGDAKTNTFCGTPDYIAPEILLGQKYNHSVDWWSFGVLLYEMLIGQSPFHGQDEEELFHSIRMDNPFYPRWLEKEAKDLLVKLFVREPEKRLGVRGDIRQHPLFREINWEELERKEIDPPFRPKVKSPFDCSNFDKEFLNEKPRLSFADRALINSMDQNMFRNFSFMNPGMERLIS

[15] = target: Protein kinase C theta type (Homo sapiens) (UniProt Q04759); conditions: at 1 µM
[16] = target: Protein kinase C beta type (Homo sapiens) (UniProt P05771); conditions: at 0.1 µM; remark: listed apart in the source
[17] = target: Protein kinase C beta type (Homo sapiens) (UniProt P05771); conditions: at 1 µM; remark: listed apart in the source
[18] = target: T3, Serine/threonine-protein kinase D1 (Homo sapiens) (UniProt Q15139); conditions: at 0.1 µM
T3 sequence (whole entry): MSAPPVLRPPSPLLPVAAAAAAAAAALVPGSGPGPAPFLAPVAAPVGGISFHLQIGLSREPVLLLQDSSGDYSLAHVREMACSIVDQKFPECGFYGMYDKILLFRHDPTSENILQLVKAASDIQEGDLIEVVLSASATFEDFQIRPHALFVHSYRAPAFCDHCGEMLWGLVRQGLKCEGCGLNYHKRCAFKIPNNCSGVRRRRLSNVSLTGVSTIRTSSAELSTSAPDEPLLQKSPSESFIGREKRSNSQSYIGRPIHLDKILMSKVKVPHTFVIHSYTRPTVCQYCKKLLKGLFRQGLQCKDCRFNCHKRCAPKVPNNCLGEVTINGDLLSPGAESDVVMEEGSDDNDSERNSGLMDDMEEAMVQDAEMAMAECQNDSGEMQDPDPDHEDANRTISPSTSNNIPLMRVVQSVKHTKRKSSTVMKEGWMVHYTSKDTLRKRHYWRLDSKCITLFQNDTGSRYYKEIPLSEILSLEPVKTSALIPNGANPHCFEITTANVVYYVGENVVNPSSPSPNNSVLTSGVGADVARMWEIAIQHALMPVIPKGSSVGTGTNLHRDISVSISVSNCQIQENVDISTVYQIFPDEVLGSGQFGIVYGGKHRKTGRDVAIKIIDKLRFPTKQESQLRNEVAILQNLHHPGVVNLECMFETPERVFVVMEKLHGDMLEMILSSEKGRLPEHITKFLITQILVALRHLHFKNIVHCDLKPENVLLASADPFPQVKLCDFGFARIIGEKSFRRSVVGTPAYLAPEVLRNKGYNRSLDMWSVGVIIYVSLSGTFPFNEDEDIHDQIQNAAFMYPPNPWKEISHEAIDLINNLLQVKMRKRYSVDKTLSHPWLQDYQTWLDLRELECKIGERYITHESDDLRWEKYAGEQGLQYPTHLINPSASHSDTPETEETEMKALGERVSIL

[19] = target: T3, Serine/threonine-protein kinase D1 (Homo sapiens); conditions: at 1 µM
[20] = target: T4, Serine/threonine-protein kinase D2 (Homo sapiens) (UniProt Q9BZL6); conditions: at 0.1 µM;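 further: reported percent inhibition values are means, part of the GSK PKIS kinase panel screen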
T4 sequence (whole entry): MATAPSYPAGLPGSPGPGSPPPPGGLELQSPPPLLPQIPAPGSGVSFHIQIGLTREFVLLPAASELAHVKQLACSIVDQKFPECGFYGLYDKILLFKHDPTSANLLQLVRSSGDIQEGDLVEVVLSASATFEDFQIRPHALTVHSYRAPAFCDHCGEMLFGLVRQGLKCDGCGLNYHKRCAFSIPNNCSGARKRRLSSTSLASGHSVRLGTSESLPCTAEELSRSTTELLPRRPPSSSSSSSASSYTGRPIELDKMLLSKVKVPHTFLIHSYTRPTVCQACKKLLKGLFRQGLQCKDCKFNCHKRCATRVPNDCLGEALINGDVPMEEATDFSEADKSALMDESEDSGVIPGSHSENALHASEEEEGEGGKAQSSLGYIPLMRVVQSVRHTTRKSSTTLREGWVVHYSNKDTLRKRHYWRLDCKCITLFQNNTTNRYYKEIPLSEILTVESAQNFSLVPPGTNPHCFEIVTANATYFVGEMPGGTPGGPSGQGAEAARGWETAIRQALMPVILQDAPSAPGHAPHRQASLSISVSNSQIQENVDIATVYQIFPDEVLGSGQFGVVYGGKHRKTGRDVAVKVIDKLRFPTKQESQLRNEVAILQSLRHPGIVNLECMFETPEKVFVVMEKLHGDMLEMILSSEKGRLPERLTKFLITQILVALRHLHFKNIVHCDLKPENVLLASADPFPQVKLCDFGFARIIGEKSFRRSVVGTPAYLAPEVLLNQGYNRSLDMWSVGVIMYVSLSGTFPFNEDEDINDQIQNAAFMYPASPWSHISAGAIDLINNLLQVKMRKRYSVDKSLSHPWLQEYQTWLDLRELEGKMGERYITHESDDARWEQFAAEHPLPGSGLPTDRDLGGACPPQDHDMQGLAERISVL

Compound | inhibition [1] | inhibition [2] | inhibition [3] | inhibition [4] | inhibition [5] | inhibition [6] | inhibition [7] | inhibition [8] | inhibition [9] | inhibition [10] | inhibition [11] | inhibition [12] | inhibition [13] | inhibition [14] | inhibition [15] | inhibition [16] | inhibition [17] | inhibition [18] | inhibition [19] | inhibition [20]
COc1cc(C=NNc2ncnc3c2cnn3Cc2ccccc2)ccc1O | -3.37% | -0.54% | 5.93% | -0.63% | 3.5% | 0.36% | 3.19% | -5.63% | -0.89% | -2.68% | 2.96% | -1.06% | -0.54% | -1.05% | 1.99% | -1.09% | 1.44% | -4.01% | -1.69% | -3.31%
CCn1c(-c2nonc2N)nc2c(C#CC(C)(C)O)nc(O[C@@H](CN)c3ccccc3)cc21 | 3.51% | 80.3% | 81.6% | 15.8% | 69.7% | 44.8% | 71.4% | 96.3% | 99% | 54.7% | 81.1% | 3.68% | 26.4% | 73.5% | 84.8% | 49.2% | 80.5% | 8.23% | 61.6% | 9.02%
Nc1nonc1-c1nc2cnccc2n1C1CCCCC1 | 0.3% | 19.5% |  | 2.45% | 38.4% | 31% | 65.3% | 42.3% | 88.5% | 8.45% | 49% | -0.01% | 4.76% | 10.3% | 55.2% | 6.66% | 33.7% | -0.73% | 2.75% | -1.07%
COc1cccc(-n2ncc3c(N/N=C/c4ccncc4)ncnc32)c1 | 3.34% | 1.96% | 4.25% | 2.71% | 8.07% | 1.63% | 7.79% | 4.72% | 2.1% | 1.76% | 7.85% | 3.39% | 13.1% | 2.97% | 5.71% | 2.37% | 9.57% | 4.37% | 10.1% | 4.75%
CCn1c(-c2nonc2N)nc2c(C#CCN)ncc(OCCCN)c21 | 1.2% | 7.1% |  | 1.06% | 4.21% | 14.7% | 47.8% | 19.6% | 73.4% | 3.97% | 4.01% | 2.51% | 16.5% | 6.73% | 38.6% | 4.07% | 12% | -1.16% | -3.02% | -2.14%
Fc1ccc(-c2ncn(C3CCNCC3)c2-c2ccnc(Oc3ccccc3)n2)cc1 | 0.7% | 7.46% | 43.6% | -3.5% | -0.8% | 0.95% | 8.43% | 3.65% | 1.37% | 0.03% | 2.28% | 0.81% | 1.84% | 1.21% | 1.59% | 1.22% | 5.65% | -1.04% | 0.79% | -1.14%
NS(=O)(=O)c1ccc(-c2ccc3c(NC(=O)C4CC4)n[nH]c3c2)cc1 | 2.67% | 1.34% | 1.63% | 0.82% | 0.13% | -1.4% | -0.63% | 3.31% | -0.1% | -1.07% | 0.37% | 1.06% | 3.22% | 1.13% | -0.43% | 0.67% | 1.78% | 1.17% | 1.47% | 1.52%
